In PubChem BioAssay (Tox21) one finds Potency data, which are given here for 13 compounds.

Active and inactive are the calls of the source. Unless noted, calls follow the shape of the dose curve; as a rule, active = well fitted curve in the direction sought with a large enough effect in the repeat runs; inconclusive = weak or mixed curves; inactive = no such curve, though single readings can be large; an effect the other way counts as inactive or inconclusive.

A short description of assay [1]: qHTS assay to identify small molecule antagonists of the thyroid receptor (TR) signaling pathway (AID 743065). Also: nearly all actives have a fitted effect of over 55% in size. Also: potency is read from the fitted curve at half-maximal effect. An outline of the steps: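 Antagonism measured as loss of luciferase signal in GH3 cells stably carrying a TRE-luciferase reporter, co-treated with compound and T3 (1 nM final) for 23.5 h at 37 C. Viability was read in the same well by CellTiter-Fluor.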
(In general: qHTS replaces the single test concentration by a dilution series.)

Assay [2] deals with thyroid hormone receptor (rat, GH3 cells). The assay is described as follows: qHTS assay to identify small molecule agonists of the thyroid receptor (TR) signaling pathway (AID 743066; calls by dose curve).
Assay [3] is described as follows: qHTS assay to identify small molecule antagonists of the estrogen receptor alpha (ER-alpha) signaling pathway - cell viability counter screen (AID 743074; calls by dose curve;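 also: HEK293 cells carrying ER-alpha-UAS-bla reporter stimulated with 17beta-estradiol; nearly all actives have a fitted effect of over 45% in size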).
The target in assay [4] is Estrogen receptor (Homo sapiens) (UniProt P03372). The assay is described as follows: qHTS assay to identify small molecule agonists of the estrogen receptor alpha (ER-alpha) signaling pathway (AID 743075; calls by dose curve;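 also: HEK293 GripTite cells with ER-alpha and UAS-driven beta-lactamase reporter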; also: potency is read from the fitted curve at half-maximal effect).
Assay [5] has the same target. The assay is described as follows: qHTS assay to identify small molecule agonists of the estrogen receptor alpha (ER-alpha) signaling pathway using the BG1 cell line (AID 743079). Also: nearly all actives have a fitted effect of over 20% in size. Also: potency is read from the fitted curve at half-maximal effect.
Assay [6] can be described thus: qHTS assay to identify small molecule antagonists of the estrogen receptor alpha (ER-alpha) signaling pathway using the BG1 cell line (AID 743080; calls by dose curve;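 also: BG1 cells stimulated with 17beta-estradiol alongside compound; nearly all actives have a fitted effect of over 25% in size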; also: potency is read from the fitted curve at half-maximal effect). The essentials:
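Luciferase inhibition measured with ONE-Glo after 30 min at RT in BG1Luc4E2 cells given test compounds and 17beta-estradiol for 21.5 h at 37 C; CellTiter-Fluor viability read in the same wells beforehand.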

Assay [7] can be described thus: qHTS assay to identify small molecule antagonists of the estrogen receptor alpha (ER-alpha) signaling pathway using the BG1 cell line - cell viability counter screen (AID 743081).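 Also: compound given together with 17beta-estradiol as the ER stimulus; series mostly up to about 70 µM; nearly all actives have a fitted effect of over 45% in size.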
Another assay deals with Aromatase (Homo sapiens) (UniProt P11511). The assay is described as follows: qHTS assay to identify aromatase inhibitors (AID 743083). Also: series mostly up to about 70 µM; nearly all actives have a fitted effect of over 55% in size.
For assay [8], the target named is Estrogen receptor (Homo sapiens) (UniProt P03372). The assay is described as follows: qHTS assay to identify small molecule antagonists of the estrogen receptor alpha (ER-alpha) signaling pathway (AID 743069; active = well fitted curve in the direction sought with a large enough effect in the signal ratio in the repeat runs, not every such curve was filed as active; inconclusive = weak or mixed curves, or effect the other way; inactive = no such curve, though single readings can be large or run the other way; the % refers to the signal ratio; also: potency is read from the fitted curve at half-maximal effect). An outline of the steps:
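Antagonist mode: compounds in DMSO were co-added with 17beta-estradiol to ER-alpha-bla HEK293 cells (2% charcoal-stripped serum) and left 18 h at 37C. Reporter inhibition was measured as FRET fluorescence after 2 h LiveBLAzer substrate at room temperature.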

Sequence of Estrogen receptor (Homo sapiens) (P03372 whole entry, looked up): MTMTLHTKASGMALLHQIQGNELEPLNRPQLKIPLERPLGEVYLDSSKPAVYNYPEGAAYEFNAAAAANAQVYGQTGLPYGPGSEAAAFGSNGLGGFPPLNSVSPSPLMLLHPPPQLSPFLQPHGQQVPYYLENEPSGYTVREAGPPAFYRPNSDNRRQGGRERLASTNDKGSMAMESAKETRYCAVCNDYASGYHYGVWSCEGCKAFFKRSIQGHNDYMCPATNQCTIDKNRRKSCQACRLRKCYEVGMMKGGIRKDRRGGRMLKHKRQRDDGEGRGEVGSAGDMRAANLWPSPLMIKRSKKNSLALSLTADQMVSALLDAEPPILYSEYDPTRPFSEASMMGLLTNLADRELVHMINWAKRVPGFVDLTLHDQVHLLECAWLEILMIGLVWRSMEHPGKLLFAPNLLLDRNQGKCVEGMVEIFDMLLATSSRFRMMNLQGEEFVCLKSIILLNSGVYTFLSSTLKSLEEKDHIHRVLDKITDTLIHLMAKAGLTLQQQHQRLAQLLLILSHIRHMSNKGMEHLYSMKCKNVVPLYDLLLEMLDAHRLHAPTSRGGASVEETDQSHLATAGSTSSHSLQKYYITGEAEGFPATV
Sequence of Aromatase (Homo sapiens) (P11511 whole entry, looked up): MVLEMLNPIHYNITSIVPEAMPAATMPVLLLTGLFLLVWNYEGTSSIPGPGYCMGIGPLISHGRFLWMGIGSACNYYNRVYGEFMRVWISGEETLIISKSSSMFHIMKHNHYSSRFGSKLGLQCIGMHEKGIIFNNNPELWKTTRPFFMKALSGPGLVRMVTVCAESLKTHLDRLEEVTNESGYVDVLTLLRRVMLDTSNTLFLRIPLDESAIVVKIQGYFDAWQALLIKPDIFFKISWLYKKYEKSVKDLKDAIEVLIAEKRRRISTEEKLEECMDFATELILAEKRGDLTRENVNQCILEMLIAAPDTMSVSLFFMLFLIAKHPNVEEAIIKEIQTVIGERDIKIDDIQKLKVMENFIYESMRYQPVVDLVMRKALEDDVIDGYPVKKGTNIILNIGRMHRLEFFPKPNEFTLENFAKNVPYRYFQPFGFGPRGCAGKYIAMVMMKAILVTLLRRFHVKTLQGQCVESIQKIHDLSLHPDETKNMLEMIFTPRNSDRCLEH

With `C#C[C@]1(O)CC[C@H]2[C@@H]3CCC4=CC(=O)CCC4=C3C=C[C@@]21CC`, the Potency is 23.7 µM (active) in assay [1], 0.213 µM [inconclusive] (active) in assay [4], 0.0422 µM (active) in assay [5] and 23.7 µM (active) in assay [6]. Moreover, the Potency entry (in assay [2]; in [3]; in assay [7]; with Aromatase (Homo sapiens)) was “inactive” each time.

In the case of `O=S(=O)(c1ccccc1)c1ccccc1`, the Potency result (in assay [1]; in assay [2]; in assay [3]; in assay [7]; with Aromatase (Homo sapiens)) was “inactive” throughout.

As for `CCCCOC(=O)CCC(=O)OCCCC`, the Potency result (in assay [1]; in [2]; in assay [3]; in assay [7]; with Aromatase (Homo sapiens)) was “inactive” in each case.

Consider `CC(Cl)C(=O)O` (centres undefined), for which the Potency entry (in [1]; in assay [2]; in assay [3]; in assay [7]; with Aromatase (Homo sapiens)) was “inactive” in each case.

With `CC(Oc1cc(Cl)c(Cl)cc1Cl)C(=O)O` (centres undefined), the Potency result in assay [8], in assay [3], in assay [4], in assay [5], in [6] and in [7] was “inactive” in each case. Further, the Potency entry with Aromatase (Homo sapiens) is “inactive”.

Consider `O=C(O)C(F)(F)C(F)(F)C(F)(F)C(F)(F)C(F)(F)C(F)(F)C(F)(F)C(F)(F)F`, for which the Potency result in assay [2], in assay [3], in assay [4], in assay [5], in assay [6] and in assay [7] was “inactive” each time. Besides, the Potency entry with Aromatase (Homo sapiens) was “inactive”. Also, the Potency in assay [8] was 27.5 µM [inconclusive] (active).

Consider `O=C(O)CCCOc1ccc(Cl)cc1Cl`, for which the Potency result (in assay [1]; in [2]; in assay [3]; in [7]; in the assay with Aromatase (Homo sapiens)) was “inactive” throughout.

On to `CC[N+]1(C)CCCC(OC(=O)C(O)(c2ccccc2)c2ccccc2)C1` (centres undefined), for which the Potency result (in assay [1]; in assay [2]; in assay [3]; in [7]; with Aromatase (Homo sapiens)) was “inactive” each time.

Turning to `Cc1nnc(-c2ccccc2)c(=O)n1N`, the Potency entry (in [1]; in assay [2]; in assay [8]; in assay [3]; in assay [7]; with Aromatase (Homo sapiens)) was “inactive” throughout.

Consider `NCCc1cc(O)c(O)cc1O`, for which the Potency result in assay [2], in assay [8], in assay [3], in [4], in [5] and in assay [6] was “inactive” in each case. The Potency result (in assay [7]; with Aromatase (Homo sapiens)) was “inactive” in each case.

For `CC(=O)NNc1ccccc1`, the Potency in assay [1] was 4.82 µM (active). Moreover, the Potency entry (in assay [2]; in assay [3]; in assay [7]; with Aromatase (Homo sapiens)) was “inactive” in each case.

For `COc1ccccc1N1CCNCC1`, the Potency result (in assay [1]; in assay [2]; in [3]; in [7]; in the assay with Aromatase (Homo sapiens)) was “inactive” throughout.

For the compound `CC(C)(C)NCC(O)c1cc(Cl)c(N)c(C(F)(F)F)c1` (centres undefined), the Potency result in assay [1], in assay [2], in [8], in assay [3], in assay [4] and in [5] was “inactive” throughout. Besides, the Potency entry with Aromatase (Homo sapiens) is “inactive”.
